MCF10A rerep: inducers of DNA re-replication in MCF 10A breast cells | MCF 10A DNA re-replication, Hoechst nuclear intensity, 48 h | Potency, µM (doses to about 46.1 µM), inactives show top-dose activity, positive = re-replication, most hits filed as activators | hit rate 2.9% among 350,000 | AID 624296; note: % of control where 0% means no effect; nearly all actives have a fitted effect of over 50% in size
VP16 counter: Gal4-VP16 reporter inhibition counter-screen. Potency, µM (doses to about 53.6 µM), inactives show top-dose activity, negative = inhibition, usual class: inhibitors. AID 2546. hit rate 3.5% among 310,000. Drosophila S2 Gal4-VP16 UAS-luciferase, luminescence, 20 h;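 note: Gal4-VP16 expression switched on by copper sulfate through the metallothionein promoter; % is set by controls: 0 for no effect and ±100 for the full control effect; nearly all actives have a fitted effect of over 50% in size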
ELG1 repair inh: inhibitors of ELG1-dependent DNA repair in HEK293T cells; Potency, µM (top dose mostly 46.1 µM), for the others: at the top dose activity change, negative = inhibition, hits mostly inhibitors; hit rate 2.3% among 330,000; HEK293T ELG1-luciferase reporter, luminescence, 16 h; DNA damage induced by 5-fluorouridine; note: % is set by controls: 0 for no effect and ±100 for the full control effect; nearly all actives have a fitted effect of over 55% in size
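Cells (2,000 per well) received 5-fluorouridine plus test compound or DMSO and were incubated 16 hr at 37 °C, 5% CO2. Luciferase activity was read by luminescence 30 min after ONE-Glo addition; signal suppression marked inhibition of damage-induced ELG1 function.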
SW480 rereplic: DNA re-replication induction in SW480 cells. SW480 DNA re-replication, Hoechst DNA content imaging, 48 h. Potency, µM (titrated, usually from 46.1 µM), without a hit: at the highest dose re-replication activation, hits mostly activators. hit rate 1.8% among 340,000. AID 624297; note: % of control where 0% means no effect; nearly all actives have a fitted effect of over 55% in size
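Quantitative HTS format with DMSO vehicle controls; 48 hr drug incubation at 37 C, then 40 min Hoechst staining and scanning imager measurement at 405 nm excitation.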
RORgamma inh: ROR gamma (mouse) transcription inhibition; P51450; Drosophila S2 Gal4-RORgamma UAS-luciferase reporter, 20 h; Potency, µM (top dose mostly 53.6 µM), without a hit: top-dose activity change, negative = inhibition, most hits filed as inhibitors; hit rate 5.4% among 310,000; AID 2551; note: % is set by controls: 0 for no effect and ±100 for the full control effect; nearly all actives have a fitted effect of over 60% in size
Target sequence (P51450 whole entry, looked up, the tested form may be a part): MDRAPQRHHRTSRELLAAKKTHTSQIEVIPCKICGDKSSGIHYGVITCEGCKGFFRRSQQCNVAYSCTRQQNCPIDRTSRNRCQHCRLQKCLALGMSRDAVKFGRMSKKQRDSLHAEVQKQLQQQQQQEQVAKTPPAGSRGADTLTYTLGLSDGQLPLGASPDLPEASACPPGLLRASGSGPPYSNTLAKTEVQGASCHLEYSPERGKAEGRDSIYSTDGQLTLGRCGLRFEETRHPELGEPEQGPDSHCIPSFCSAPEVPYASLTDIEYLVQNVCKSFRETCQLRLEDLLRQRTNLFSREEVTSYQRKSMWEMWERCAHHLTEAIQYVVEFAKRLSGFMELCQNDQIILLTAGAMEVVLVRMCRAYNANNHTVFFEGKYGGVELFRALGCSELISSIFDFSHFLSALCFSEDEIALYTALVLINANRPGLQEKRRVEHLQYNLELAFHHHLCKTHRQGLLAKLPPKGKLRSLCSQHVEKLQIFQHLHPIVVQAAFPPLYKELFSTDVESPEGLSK
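Luciferase reporter read in Schneider cells carrying Gal4-RORγ (mouse) and UAS-Photinus luciferase; cells given compound 1 h before 700 uM copper sulfate induction, then incubated 20 h at ambient temperature.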
Active calls of the source: *; ? = inconclusive; · = not tested or not shown; [ ] = another dose, or the depositor's remark. Shown are actives, neighbours in structure and some others; about 10% of the full set was active somewhere. Calls come from the whole dose curve; as a rule, active = well fitted curve in the direction sought with a large enough effect; inconclusive = small, poorly fitted or top-dose-only effect, or another doubt; inactive = no such curve, though single readings can be large; an effect the other way counts as inactive or inconclusive. Potency is the fitted concentration of half-maximal effect.

SMILES	MCF10A rerep	VP16 counter	ELG1 repair inh	SW480 rereplic	RORgamma inh
Cc1ccc(C(=O)c2cc([N+](=O)[O-])ccc2N2CCOCC2)cc1	3.7µM*	-3%	?	3.7µM*	12%
O=C(COC(=O)C1=COCCO1)Nc1ccc(Br)cc1Br	-2%	·	13%	-5%	·
Cc1ccc(OCC(=O)NNC(=S)NC(=O)C2CC2)c(C)c1	·	-22%	?	·	8.9µM*
COC1(OC)C(/C=C/c2ccc(C)cc2)C(C#N)(C#N)C1(OC)OC (stereo unspecified)	18µM*	·	·	?	·
COc1ccc(OC)c(S(=O)(=O)N2CCCC(C(=O)N3CCCC3)C2)c1 (stereo unspecified)	12%	3%	0%	8%	-10%
Cc1ccc(C)c(SCC(=O)c2ccc[nH]2)c1	6%	-2%	24%	4%	-8%
CNC(=S)Nc1cc2oc3ccccc3c2cc1OC	1%	13µM*	?	-1%	7.9µM*
c1ccc(-c2ccccc2-c2nc(-c3ccncc3)no2)cc1	1%[9.22 µM]	?	5%	-21%	8.9µM*
O=C(Nc1cc(Sc2ccccn2)cc([N+](=O)[O-])c1)c1cccc(Cl)c1	29%	?	6.5µM*	-2%	-3%
CC(C)[C@@]1(c2ccc(Cl)cc2)ON(c2ccccc2C(F)(F)F)C1=O	·	·	-24%	·	·
CCOC(=O)c1cc(-c2ccccc2)sc1NC(=S)Nc1cc(C)ccn1	2%	2.2µM*	?	-8%	1µM*
Cn1c(/C(C#N)=N/O)nc2ccccc21	-1%	-24%	5%	-1%	?
Cc1ccc(CNC(=S)Nc2ccc(C)c([N+](=O)[O-])c2)cc1	?	3.5µM*	-12%	-3%	6.3µM*
CCC(Oc1ccc(Br)cc1Cl)C(=O)Nc1nnc(C2CC2)s1 (stereo unspecified)	?	?	-1%	-2%	13µM*
COc1cc2c(cc1OC)C1O[C@](c3ccsc3)(C2)Oc2c1c(=O)oc1ccc(F)cc21	·	-23%[10 µM]	·	·	30%[10 µM]
CCC(C)(C)NC(=O)C(c1ccc(OC)cc1)N(Cc1cccs1)C(=O)CCC(=O)Nc1cc(C)on1 (stereo unspecified)	?	-6%	18µM*	-3%	?
Cc1ccc(NC(=O)C2CCCN(c3ncnc4c3nc3n4CCCCC3)C2)cc1Cl (stereo unspecified)	8%	-13%	-28%	?	10%
COc1ccccc1CNc1ncncc1-c1cccc(C#N)c1	·	4%	·	·	3%
O=C(N/N=C\c1cc(Br)cs1)c1ccncc1	13%	2.8µM*	-1%	-13%	1.6µM*
CN1CCN(CC(=O)N2c3ccccc3C(C)(c3ccccc3)CC2(C)C)CC1 (stereo unspecified)	?	-3%	-10%	21µM*	?
CCCCN(c1ccccc1)c1ncnc(N)c1[N+](=O)[O-]	-6%	-10%	2.6µM*	-7%	-33%
N#C/C(=C\C=C\c1ccccc1[N+](=O)[O-])C(=O)NC1CCCCC1	9.2µM*	-16%	?	?	?
C=CCN(C(=O)c1csnn1)C(C(=O)NC1CCCC1)c1ccccc1F (stereo unspecified)	-39%	5%	1%	-21%	1%
CCOC(=O)c1c(C)oc2c1cc(O)c1ccccc12	1%	17%	?	-12%	-4%
CCOc1ccccc1C(=O)N/N=C/c1c[nH]c2ccccc12	9%	?	15%	-2%	16µM*
SMILES	MCF10A rerep	VP16 counter	ELG1 repair inh	SW480 rereplic	RORgamma inh
O=C(Nc1cccc(S(=O)(=O)N2CCOCC2)c1)C1CC(=O)N(c2ccc3c(c2)OCCO3)C1 (stereo unspecified)	13%	·	-4%	-24%	·
CC1CN(S(=O)(=O)c2cccc(C(=O)NCC(c3cccs3)N3CCOCC3)c2)CC(C)O1 (stereo unspecified)	-6%	·	·	?	·
C#CCOc1c(Br)cc(/C=N/O)cc1OCC	?	-10%	?	-1%	5%
CC(C)c1ccc(/C=C/C(=O)N2CCOCC2)cc1	?	-18%	?	1%	-13%
COc1cc(C2C(C#N)=C(N)Oc3c2ccc2ccccc32)ccc1OCC(=O)Nc1cccc(C)c1 (stereo unspecified)	0%	?	9.2µM*	5%	?
CCOc1ncccc1C(=O)Nc1ccc2nc(C)sc2c1	15%	1%	58%	?	2%
Cc1ccc(OCC(=O)NNC(=S)NC(=O)C(C)(C)C)c(Br)c1	0%	4%	0%	?	11µM*
O=C(O)Cc1sc(Nc2cccc3ccccc23)nc1-c1ccc(Cl)cc1	7.3µM*	13%	14%	5%	15%
CN(C(=O)COC(=O)CCCN1C(=O)c2cccc3cccc(c23)C1=O)C1CCS(=O)(=O)C1 (stereo unspecified)	3%	·	14%	-60%	·
O=C(N/N=C/c1ccc(O)cc1)c1cccc(C(F)(F)F)c1	-7%	3%	0%	0%	-4%[10 µM]
Cc1nn(C)cc1/C=N\NC(=O)c1ccc2c(c1)c(C)c(C)n2Cc1ccccc1	?	?	-4%	1%	16µM*
